High-throughput results deposited in PubChem by National Center for Advancing Translational Sciences (NCATS).
An excerpt weighted towards active compounds, which were near 9.3% of everything screened.
ELG1 DNA repair: ELG1-dependent DNA repair inhibition; HEK293T ELG1-luciferase reporter, luminescence, 16 h; DNA damage induced by 5-fluorouridine; Potency, µM (doses to about 46.1 µM), without a hit: at the highest dose activity change, negative = inhibition, hits mostly inhibitors; 330,000 tested, 2.3% active; also: % is scaled to controls: 0 for no effect and ±100 for the full control effect; nearly all actives have a fitted effect of over 55% in size
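5-Fluorouridine DNA damage + compound/DMSO, 2,000 cells/well, 16 h, 37 °C/5% CO2. ONE-Glo, 30 min RT, luminescence. Readout = decrease in reporter signal.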
NPC1 promoter act: activates the NPC1 promoter; AID 485313; Potency, µM (doses to about 9.22 µM), for inactives: top-dose activation, most hits filed as activators; 320,000 tested, 2.4% active; Huh7 NPC1 promoter luciferase reporter, 24 h; also: % of control where 0% means no effect; nearly all actives have a fitted effect of over 60% in size
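Cells: Huh7 expressing luciferase under the NPC1 promoter, 1500/well. Seeded 2 h, compound added, incubated 24 h at 37 °C. Luciferase reagent, 10 min ambient, then luminescence.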
ELG1 genotox: inducers of genotoxicity in HEK293T ELG1-luciferase cells. HEK293T ELG1-luciferase reporter, luminescence, 16 h. Potency, µM (doses to about 46 µM), for the others: at the highest dose activity change, positive = activation, actives largely listed as activators. 330,000 tested, 1.3% active; also: % of control where 0% means no effect; nearly all actives have a fitted effect of over 60% in size
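Genotoxicity was scored as increased ELG1-luciferase reporter signal, measured by ONE-Glo luminescence (30 min, room temperature). Compound or vehicle exposure of the HEK293T reporter cells lasted 16 hr at 37°C.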
Rab9 prom act: Rab9 promoter activation | 320,000 tested, 2.8% active | AID 485297 | Huh7 Rab9 promoter-luciferase reporter, luminescence, 24 h | Potency, µM (titrated, usually from 9.22 µM), for inactives: top-dose activation, negative = inhibition, most hits filed as activators; also: % of control where 0% means no effect; nearly all actives have a fitted effect of over 60% in size
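Luminescence read-out: Huh7 cells stably expressing Rab9-luciferase, treated 24 h with compound at 37 °C, then lysed with luciferase reagent for 10 min at ambient before reading.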
FLuc modulator: inhibits or activates purified firefly luciferase, miR-21 counter-screen; 360,000 tested, 6.9% active; Potency, µM (top dose mostly 57.5 µM), for the others: top-dose activity change, negative = inhibition, usual class: inhibitors; P08659; purified FLuc, Km substrates, luminescence inhibition;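 also: plate controls were vehicle for no effect and reference inhibitor for full effect; nearly all actives have a fitted effect of over 55% in size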
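Purified P. pyralis luciferase (10nM final) with 10uM D-luciferin and 10uM ATP (Km levels) in 50mM Tris acetate pH 7.5, 10mM Mg acetate, 0.01% Tween-20, 0.05% BSA; qHTS 6-point titration, ~60 µM downward; luminescence read.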
SMN2 splice enh: increases expression of the SMN2 splice variant; HEK293 SMN2-luciferase splicing reporter, luminescence, 30-36 h; 210,000 tested, 2.8% active; Potency, µM (top dose mostly 46.1 µM), inactives show at the highest dose activity change, positive = activation, actives largely listed as activators; also: % of control where 0% means no effect; nearly all actives have a fitted effect of over 55% in size
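HEK293 cells carry an SMN2 minigene-luciferase reporter in which exon 7 inclusion puts luciferase in frame. Cells were seeded at 2000 cells/well, attached for 10-12 hours, then exposed to compounds for 30-36 hours at 37C before ONE-Glo luminescence.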
ELG1 FLuc counter: luciferase inhibition in cell-free luciferin readout for ELG1 hits; shares compounds with ELG1 DNA repair; cell-free firefly luciferase luminescence counter-screen, ViewLux; Potency, µM (top dose mostly 46.1 µM), for inactives: at the top dose activity change, negative = inhibition, usual class: inhibitors; 350 tested, 3% active; also: % is scaled to controls: 0 for no effect and ±100 for the full control effect
ELG1 Luc conf: inhibits ELG1-dependent DNA repair in HEK293T cells, confirmed; shares compounds with ELG1 DNA repair; HEK293T ELG1-luciferase levels, luminescence; cells co-treated with 5-fluorouridine; Potency, µM (titrated, usually from 46.1 µM), for inactives: at the highest dose activity change, negative = inhibition, usual class: inhibitors; 670 tested, 68% active; also: % is scaled to controls: 0 for no effect and ±100 for the full control effect; nearly all actives have a fitted effect of over 55% in size
Target sequence (Q96QE3 whole entry, looked up): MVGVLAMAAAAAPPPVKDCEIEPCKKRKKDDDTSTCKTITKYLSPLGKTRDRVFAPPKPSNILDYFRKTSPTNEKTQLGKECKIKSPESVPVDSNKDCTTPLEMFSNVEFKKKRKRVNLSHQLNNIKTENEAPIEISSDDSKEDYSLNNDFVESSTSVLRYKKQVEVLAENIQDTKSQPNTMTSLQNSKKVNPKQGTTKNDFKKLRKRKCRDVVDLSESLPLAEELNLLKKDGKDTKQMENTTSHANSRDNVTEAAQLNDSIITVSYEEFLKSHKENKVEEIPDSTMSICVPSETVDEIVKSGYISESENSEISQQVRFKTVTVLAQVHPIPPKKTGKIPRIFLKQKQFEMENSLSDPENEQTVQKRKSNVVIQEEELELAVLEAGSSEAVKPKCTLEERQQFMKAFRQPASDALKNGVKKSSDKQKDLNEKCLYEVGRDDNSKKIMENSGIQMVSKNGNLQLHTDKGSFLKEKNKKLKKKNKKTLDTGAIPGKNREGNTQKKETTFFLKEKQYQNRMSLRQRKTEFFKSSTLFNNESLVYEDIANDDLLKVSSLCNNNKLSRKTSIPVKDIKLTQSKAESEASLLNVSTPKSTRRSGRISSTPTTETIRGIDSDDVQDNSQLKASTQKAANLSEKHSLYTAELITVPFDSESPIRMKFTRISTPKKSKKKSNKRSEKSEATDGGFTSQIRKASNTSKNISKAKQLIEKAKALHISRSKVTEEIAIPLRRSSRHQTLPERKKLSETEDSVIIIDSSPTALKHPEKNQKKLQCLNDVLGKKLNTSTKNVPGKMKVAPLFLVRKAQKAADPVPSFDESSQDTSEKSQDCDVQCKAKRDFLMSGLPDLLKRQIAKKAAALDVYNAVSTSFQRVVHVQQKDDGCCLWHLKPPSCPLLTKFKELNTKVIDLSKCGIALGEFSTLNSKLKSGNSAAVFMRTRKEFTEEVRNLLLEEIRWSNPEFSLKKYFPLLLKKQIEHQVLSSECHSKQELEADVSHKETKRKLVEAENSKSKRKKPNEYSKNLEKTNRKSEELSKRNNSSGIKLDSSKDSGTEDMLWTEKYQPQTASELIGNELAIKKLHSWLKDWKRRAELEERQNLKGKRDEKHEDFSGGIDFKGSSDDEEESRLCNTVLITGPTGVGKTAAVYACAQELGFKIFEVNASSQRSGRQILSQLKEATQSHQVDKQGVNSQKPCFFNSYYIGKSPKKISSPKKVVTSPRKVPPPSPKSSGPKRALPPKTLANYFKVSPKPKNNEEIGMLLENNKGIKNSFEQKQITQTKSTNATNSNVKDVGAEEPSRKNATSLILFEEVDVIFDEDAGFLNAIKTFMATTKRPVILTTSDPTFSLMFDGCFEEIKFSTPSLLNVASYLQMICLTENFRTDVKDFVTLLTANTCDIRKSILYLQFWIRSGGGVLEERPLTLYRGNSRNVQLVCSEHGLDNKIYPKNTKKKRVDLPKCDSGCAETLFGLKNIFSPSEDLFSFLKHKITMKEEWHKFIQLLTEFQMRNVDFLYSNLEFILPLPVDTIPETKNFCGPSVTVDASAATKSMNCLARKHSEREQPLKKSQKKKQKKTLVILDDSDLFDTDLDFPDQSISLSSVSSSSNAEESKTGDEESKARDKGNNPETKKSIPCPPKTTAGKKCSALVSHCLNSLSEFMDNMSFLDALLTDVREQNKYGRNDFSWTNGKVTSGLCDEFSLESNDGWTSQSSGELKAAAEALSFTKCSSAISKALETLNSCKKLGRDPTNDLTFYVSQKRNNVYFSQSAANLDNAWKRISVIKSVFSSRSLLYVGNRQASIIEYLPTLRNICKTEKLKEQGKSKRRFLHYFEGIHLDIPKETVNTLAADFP
ELG1-Luc MMS: confirmation of human ELG1 repair inhibitors, MMS stimulated. shares compounds with ELG1 DNA repair. 670 tested, 53% active. Potency, µM (series often up to 46.1 µM), for the others: at the highest dose activity change, negative = inhibition, hits mostly inhibitors. HEK293T luciferase-tagged ELG1 level, MMS stimulated; also: % is scaled to controls: 0 for no effect and ±100 for the full control effect; nearly all actives have a fitted effect of over 60% in size
ELG1 5-FU: confirmation of ELG1 repair inhibitors: viability with 5FU. 670 tested, under 10 active. shares compounds with ELG1 DNA repair. Potency, µM (top dose mostly 46.1 µM), for inactives: at the highest dose activity change, negative = viability loss, hits mostly cytotoxic. cell viability with 5-FU, ELG1-dependent repair. AID 624250;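 also: ELG1-luc HEK293T cells cotreated with 5-fluorouridine at 10 µM final; viability measured 16 h after compound addition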
ELG1 MMS cell: confirmation of ELG1 repair inhibitors: viability with MMS. Cell viability with MMS, ELG1-dependent DNA repair. Potency, µM (series often up to 46.1 µM), for inactives: top-dose activity change, negative = viability loss, usual class: cytotoxic. 670 tested, 33% active. shares compounds with ELG1 DNA repair. AID 624251;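 also: ELG1-luc HEK293T cells co-treated with 10 µM MMS; viability read 16 h after compound addition; % is scaled to controls: 0 for no effect and ±100 for the full control effect; nearly all actives have a fitted effect of over 60% in size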
Cell viab unstim: counter-screen for ELG1 repair inhibitors: unstimulated cell viability; shares compounds with ELG1 DNA repair; cell viability counter-screen, unstimulated, luminescence; Potency, µM (titrated, usually from 45.9 µM), for the others: top-dose activity change, negative = loss of viability, most hits filed as cytotoxic; 900 tested, 8% active; AID 624252;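 also: compound exposure lasted 16 hours before reading; % is scaled to controls: 0 for no effect and ±100 for the full control effect; nearly all actives have a fitted effect of over 55% in size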
FLuc enzyme: firefly luciferase inhibition counter-screen; shares compounds with ELG1 DNA repair; purified firefly luciferase, luminescence counter-screen; Potency, µM (series often up to 57.5 µM), inactives show at the highest dose activity, negative = inhibition, hits mostly inhibitors; 350 tested, 10% active; AID 624253; also: % is scaled to controls: 0 for no effect and ±100 for the full control effect
Active calls of the source: *. Calls follow the shape of the dose curve; as a rule, active = well fitted curve in the direction sought with a large enough effect; inconclusive = small, poorly fitted or top-dose-only effect, or another doubt; inactive = no such curve, though single readings can be large; an effect the other way counts as inactive or inconclusive. Potency is read from the fitted curve at half-maximal effect.

`CCc1ccc(NC(=O)CNC(=O)c2nn(-c3ccc(OC)cc3)c(=O)c3ccccc23)cc1` gave ELG1 DNA repair -14%, NPC1 promoter act -4%, ELG1 genotox -12%, Rab9 prom act -11%, FLuc modulator 3%, ELG1 FLuc counter 1%, ELG1 Luc conf 14µM*, ELG1-Luc MMS 16%, ELG1 5-FU inconclusive, ELG1 MMS cell -3%, Cell viab unstim inconclusive and FLuc enzyme -9%.
`Cc1c(C(C)C)c(=O)n(-c2ccc(S(=O)(=O)NC3CCCCC3)cc2)n1C` gave ELG1 DNA repair 2.1µM*, NPC1 promoter act -27%, ELG1 genotox -7%, Rab9 prom act -19%, FLuc modulator 2%, ELG1 Luc conf inconclusive, ELG1-Luc MMS 2.2µM*, ELG1 5-FU -12%, ELG1 MMS cell 2.5µM* and Cell viab unstim inconclusive.
Cc1ccc(OCC(O)Cn2c3ccccc3c3ccccc32)cc1 (stereo unspecified) was read as ELG1 DNA repair -24%, NPC1 promoter act -5%, ELG1 genotox -2%, Rab9 prom act -5%, FLuc modulator -2% and SMN2 splice enh -16%.
CCOC(=O)c1[nH]c(C)c(C(=O)NC2CCCCC2)c1C was read as ELG1 DNA repair 2%, NPC1 promoter act -2%, ELG1 genotox -5%, Rab9 prom act -2%, FLuc modulator 4% and SMN2 splice enh 16%.
For O=C(CN1C(=O)NC(Cc2c[nH]c3ccccc23)C1=O)Nc1cccc(S(=O)(=O)N2CCCC2)c1 (stereo unspecified) the results were ELG1 DNA repair -2%, NPC1 promoter act 4%, ELG1 genotox 3%, Rab9 prom act 0%, FLuc modulator 1% and SMN2 splice enh -5%.
CCOC(=O)C1C(C(=O)OC)=C(c2ccc(OC)cc2)c2ccc(OC)cc2N1S(=O)(=O)C(F)(F)F (stereo unspecified) was read as ELG1 DNA repair 4.1µM*, ELG1 genotox -3%, ELG1 Luc conf 5.6µM*, ELG1-Luc MMS inconclusive, ELG1 5-FU inconclusive, ELG1 MMS cell -8% and Cell viab unstim -17%.
Cc1c(C(=O)N2CCOCC2)sc(NC(=O)c2ccccc2F)c1C#N was read as ELG1 DNA repair 9%, NPC1 promoter act 5%, ELG1 genotox 0%, Rab9 prom act 0% and FLuc modulator 2%.
`Cc1ccsc1CN(C)C(=O)CCc1nnc(COc2ccccc2)o1` gave ELG1 DNA repair inconclusive, NPC1 promoter act 10%, ELG1 genotox inconclusive, Rab9 prom act 13%, FLuc modulator inconclusive and SMN2 splice enh inconclusive.
CCc1cccc(NC(=O)C2CCCN(c3ncnc4c3nc3n4CCCCC3)C2)c1 (stereo unspecified) was read as ELG1 DNA repair 18µM*, NPC1 promoter act -5%, ELG1 genotox -14%, Rab9 prom act -1%, FLuc modulator 0%, ELG1 FLuc counter -8%, ELG1 Luc conf 14µM*, ELG1-Luc MMS 22µM*, ELG1 5-FU 1%, ELG1 MMS cell -6%, Cell viab unstim inconclusive and FLuc enzyme -6%.
Screening O=C(OCC(=O)N1CCCC1=O)c1ccc(F)c(S(=O)(=O)N2CCOCC2)c1 returned ELG1 DNA repair 18%, NPC1 promoter act 3%, ELG1 genotox -13%, Rab9 prom act -7% and FLuc modulator 1%.
For COc1ccc(NC(=O)C2CCN(c3nc(C)nc4c3CCC4)CC2)cc1 the results were ELG1 DNA repair 0.73µM*, NPC1 promoter act -16%, ELG1 genotox -7%, Rab9 prom act -15%, FLuc modulator 21%, SMN2 splice enh -56%, ELG1 FLuc counter -13%, ELG1 Luc conf inconclusive, ELG1-Luc MMS 5µM*, ELG1 5-FU -6%, ELG1 MMS cell 5µM*, Cell viab unstim inconclusive and FLuc enzyme 25%.
COc1cc(C(=O)NC(C)C2CC3CCC2C3)ccc1OC(F)F (stereo unspecified) was read as ELG1 DNA repair inconclusive, NPC1 promoter act 2%, ELG1 genotox -1%, Rab9 prom act -8% and FLuc modulator 5%.
`Cc1cc(C(=O)COC(=O)C2=COCCO2)c(C)n1-c1ccccc1` gave ELG1 DNA repair inconclusive, ELG1 genotox 0.26µM*, ELG1 FLuc counter 11µM*, Cell viab unstim inconclusive and FLuc enzyme 0.092µM*.
Screening CN(C)CCN1C(=O)C2C(C(=O)Nc3cc(Cl)cc(Cl)c3)C3C=CC2(O3)C1C(=O)NC1CCCCC1 (stereo unspecified) returned ELG1 DNA repair 6%, NPC1 promoter act -3%, ELG1 genotox 1%, Rab9 prom act 0% and FLuc modulator -2%.
COCCCNC(=O)C[C@H]1C[C@H](C(=O)N(C(C)C)C(C)C)[C@@]2(C)c3[nH]c4cc(CCC(=O)N(C)C)ccc4c3CCN2C1=O was read as ELG1 DNA repair inconclusive and ELG1 genotox 2%.
